Holding throughout (parameters): scale not given: direction of the effect not stated beside the values
The target in test [1] is Protein translocase subunit SecA (Escherichia coli (strain K12)) (UniProt P10408). Description: Assay to Identify E. coli SecA ATPase Inhibitors. The test is classed as functional. To be noted: 30 µM.
For test [2], the target named is T1, Ubiquitin-activating enzyme e1, putative (Leishmania donovani (strain BPK282A1)) (UniProt E9BSI1).
T1 sequence (whole entry): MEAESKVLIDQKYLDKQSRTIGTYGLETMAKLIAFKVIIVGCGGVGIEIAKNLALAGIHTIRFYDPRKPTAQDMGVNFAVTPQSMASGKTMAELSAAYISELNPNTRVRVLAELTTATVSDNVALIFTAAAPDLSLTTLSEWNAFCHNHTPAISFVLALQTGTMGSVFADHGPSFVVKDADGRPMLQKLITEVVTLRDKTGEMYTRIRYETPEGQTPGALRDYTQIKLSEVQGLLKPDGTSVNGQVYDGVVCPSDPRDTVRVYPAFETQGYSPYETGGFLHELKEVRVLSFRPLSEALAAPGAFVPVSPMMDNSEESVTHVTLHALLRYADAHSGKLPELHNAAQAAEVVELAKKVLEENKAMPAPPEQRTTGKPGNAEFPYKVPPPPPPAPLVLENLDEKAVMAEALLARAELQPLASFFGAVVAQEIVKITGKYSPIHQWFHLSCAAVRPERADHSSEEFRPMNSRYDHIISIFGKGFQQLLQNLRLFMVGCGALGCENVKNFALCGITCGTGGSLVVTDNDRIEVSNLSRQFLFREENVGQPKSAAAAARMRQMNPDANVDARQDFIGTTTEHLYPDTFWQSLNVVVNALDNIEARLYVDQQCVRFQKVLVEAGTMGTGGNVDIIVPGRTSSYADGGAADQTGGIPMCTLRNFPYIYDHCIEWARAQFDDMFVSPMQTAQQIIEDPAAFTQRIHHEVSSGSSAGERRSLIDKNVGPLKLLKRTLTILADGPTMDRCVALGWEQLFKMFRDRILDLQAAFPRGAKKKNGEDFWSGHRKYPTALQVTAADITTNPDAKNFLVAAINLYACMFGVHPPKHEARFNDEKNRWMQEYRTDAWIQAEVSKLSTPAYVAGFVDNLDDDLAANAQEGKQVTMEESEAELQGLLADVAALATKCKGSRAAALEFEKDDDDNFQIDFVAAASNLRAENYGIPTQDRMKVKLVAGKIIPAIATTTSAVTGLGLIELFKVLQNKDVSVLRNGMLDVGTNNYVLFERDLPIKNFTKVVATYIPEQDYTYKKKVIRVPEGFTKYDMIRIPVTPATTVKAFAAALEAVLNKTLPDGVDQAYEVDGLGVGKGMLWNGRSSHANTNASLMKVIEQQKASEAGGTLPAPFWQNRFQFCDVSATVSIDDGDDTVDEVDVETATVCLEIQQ
Description: Leishmania donovani Ubiquitin Activating Enzyme (LdE1). The test is classed as functional. Particulars: 30 µM.

The target of test [3] is AMP-activated protein kinase, AMPK (Homo sapiens) (UniProt P54646+O43741+P54619+Q9UGJ0+Q9Y478+Q13131+Q9UGI9). Description: AMP-dependent Kinase enzyme assay. An in vitro enzyme assay that detects ADP turnover that is directly proportional to AMPK activity. This uses naive AMPK that is activated during the assay with MK-8722. Particulars: 30 µM. Format: functional.
The target in test [4] is Sialic acid-binding Ig-like lectin 9 (Homo sapiens) (UniProt Q9Y336). Description: Hs-Siglec9 ALPHAscreen SOP 20170721. To be noted: 10 µM. (Bead proximity is the source of the signal in Alpha formats.)
Test [5] deals with Trypanosoma cruzi. Description: Trypanosoma cruzi phosphomannomutase and mannose-1-phosphate guanylyltransferase assay. Format: functional. To be noted: 10 µM.
Test [6] concerns the target T2, Arginase-2, mitochondrial (Homo sapiens) (UniProt P78540).
T2 sequence (whole entry): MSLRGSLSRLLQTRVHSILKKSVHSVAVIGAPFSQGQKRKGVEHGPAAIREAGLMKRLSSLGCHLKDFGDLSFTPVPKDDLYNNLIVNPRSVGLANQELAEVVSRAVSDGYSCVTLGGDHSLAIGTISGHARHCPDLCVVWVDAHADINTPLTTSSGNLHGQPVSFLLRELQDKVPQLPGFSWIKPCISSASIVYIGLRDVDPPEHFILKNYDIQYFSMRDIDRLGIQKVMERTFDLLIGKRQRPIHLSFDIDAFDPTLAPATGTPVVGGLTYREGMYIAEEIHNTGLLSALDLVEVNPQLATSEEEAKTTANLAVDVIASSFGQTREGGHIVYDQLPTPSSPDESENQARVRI
Nature of the test: in vitro enzyme assay to detect the production of urea directly proportional to the activity of Arginase II. Further: in the data most compounds retested in dose-response had high values. Format: functional. Particulars: 33.3 µM.

Test [7] addresses T3, Proteasome subunit beta (Trypanosoma cruzi) (UniProt O96673).
T3 sequence (whole entry): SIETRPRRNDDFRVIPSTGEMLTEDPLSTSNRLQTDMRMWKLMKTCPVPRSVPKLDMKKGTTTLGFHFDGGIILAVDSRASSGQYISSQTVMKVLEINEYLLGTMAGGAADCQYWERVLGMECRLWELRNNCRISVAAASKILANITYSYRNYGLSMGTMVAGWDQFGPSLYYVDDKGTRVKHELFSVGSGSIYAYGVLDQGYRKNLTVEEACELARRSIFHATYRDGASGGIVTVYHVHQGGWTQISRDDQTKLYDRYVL
Description: Trypanosoma cruzi proteasome chymotrypsin-like activity (TcProtChymo) assay. Further: in the data most compounds retested in dose-response had high values. Format: functional. To be noted: 9.37 µM.

For test [8], the species on record is Homo sapiens. Nature of the test: To identify inhibition of the IFN signalling (Jak-Stat) pathway via expression of an eGFP reporter gene under the control of an IFN-stimulated response element (ISRE) containing MxA promoter. Particulars: 30 µM. The test is classed as functional. For orientation: In a reporter assay the amount or activity of a reporter protein is the signal.

Test [9] addresses T4, Tyrosyl-tRNA synthetase, putative (Trypanosoma cruzi (strain CL Brener)) (UniProt Q4DSP6).
T4 sequence (whole entry): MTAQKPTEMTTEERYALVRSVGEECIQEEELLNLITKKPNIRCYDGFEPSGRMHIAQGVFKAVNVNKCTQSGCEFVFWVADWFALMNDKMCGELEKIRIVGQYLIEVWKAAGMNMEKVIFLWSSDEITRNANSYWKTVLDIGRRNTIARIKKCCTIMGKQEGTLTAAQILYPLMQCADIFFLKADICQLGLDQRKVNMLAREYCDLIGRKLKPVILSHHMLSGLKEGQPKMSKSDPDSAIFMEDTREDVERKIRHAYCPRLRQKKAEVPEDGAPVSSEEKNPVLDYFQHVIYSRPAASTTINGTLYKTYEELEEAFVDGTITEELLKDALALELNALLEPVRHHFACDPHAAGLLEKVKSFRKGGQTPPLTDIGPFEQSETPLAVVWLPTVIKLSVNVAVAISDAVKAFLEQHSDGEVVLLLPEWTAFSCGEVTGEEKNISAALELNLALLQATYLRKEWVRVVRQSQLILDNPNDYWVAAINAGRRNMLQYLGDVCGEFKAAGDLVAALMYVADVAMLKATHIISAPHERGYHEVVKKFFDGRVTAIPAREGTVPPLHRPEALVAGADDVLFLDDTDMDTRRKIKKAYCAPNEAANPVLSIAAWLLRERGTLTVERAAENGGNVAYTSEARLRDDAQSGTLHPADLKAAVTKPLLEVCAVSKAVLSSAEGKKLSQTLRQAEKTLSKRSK
Description: Trypanosoma cruzi tyrosyl tRNA synthetase (TcYRS) _High Tyrosine SOP. Further: in the data most compounds retested in dose-response had high values. The test is classed as functional. Particulars: 30 µM.

Test [10] has as its target T4, Tyrosyl-tRNA synthetase, putative (Trypanosoma cruzi (strain CL Brener)). Description: Trypanosoma cruzi tyrosyl tRNA synthetase (TcYRS) SOP. The test is classed as functional. To be noted: 30 µM.
Test [11] addresses Chromo domain-containing protein 1 (Saccharomyces cerevisiae (strain ATCC 204508 / S288c) (Baker's yeast)) (UniProt P32657). Description: ScCHD-1 Enzyme Inhibition Assay. Further: in the data most compounds retested in dose-response had high values. Format: functional. Particulars: 30 µM.

The structures appear in SMILES notation. For some assays here: Entries with a potency or affinity are not part of this list.

Chain of Sialic acid-binding Ig-like lectin 9 (Homo sapiens) (Q9Y336 whole entry): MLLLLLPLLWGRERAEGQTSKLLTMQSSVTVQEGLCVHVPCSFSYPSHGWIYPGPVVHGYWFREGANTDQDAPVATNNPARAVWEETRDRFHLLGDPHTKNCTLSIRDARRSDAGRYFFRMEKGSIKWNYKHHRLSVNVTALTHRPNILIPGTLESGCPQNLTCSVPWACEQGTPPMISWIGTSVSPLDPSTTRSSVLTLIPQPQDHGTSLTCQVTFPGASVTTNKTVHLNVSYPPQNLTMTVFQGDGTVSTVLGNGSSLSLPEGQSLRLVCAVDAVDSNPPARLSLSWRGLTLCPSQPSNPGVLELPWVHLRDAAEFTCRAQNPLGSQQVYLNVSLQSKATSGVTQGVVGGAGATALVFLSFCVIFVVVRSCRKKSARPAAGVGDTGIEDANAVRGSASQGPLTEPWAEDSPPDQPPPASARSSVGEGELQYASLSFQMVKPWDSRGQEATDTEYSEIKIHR
Chain of Chromo domain-containing protein 1 (Saccharomyces cerevisiae (strain ATCC 204508 / S288c) (Baker's yeast)) (P32657 whole entry, the tested form may be a part): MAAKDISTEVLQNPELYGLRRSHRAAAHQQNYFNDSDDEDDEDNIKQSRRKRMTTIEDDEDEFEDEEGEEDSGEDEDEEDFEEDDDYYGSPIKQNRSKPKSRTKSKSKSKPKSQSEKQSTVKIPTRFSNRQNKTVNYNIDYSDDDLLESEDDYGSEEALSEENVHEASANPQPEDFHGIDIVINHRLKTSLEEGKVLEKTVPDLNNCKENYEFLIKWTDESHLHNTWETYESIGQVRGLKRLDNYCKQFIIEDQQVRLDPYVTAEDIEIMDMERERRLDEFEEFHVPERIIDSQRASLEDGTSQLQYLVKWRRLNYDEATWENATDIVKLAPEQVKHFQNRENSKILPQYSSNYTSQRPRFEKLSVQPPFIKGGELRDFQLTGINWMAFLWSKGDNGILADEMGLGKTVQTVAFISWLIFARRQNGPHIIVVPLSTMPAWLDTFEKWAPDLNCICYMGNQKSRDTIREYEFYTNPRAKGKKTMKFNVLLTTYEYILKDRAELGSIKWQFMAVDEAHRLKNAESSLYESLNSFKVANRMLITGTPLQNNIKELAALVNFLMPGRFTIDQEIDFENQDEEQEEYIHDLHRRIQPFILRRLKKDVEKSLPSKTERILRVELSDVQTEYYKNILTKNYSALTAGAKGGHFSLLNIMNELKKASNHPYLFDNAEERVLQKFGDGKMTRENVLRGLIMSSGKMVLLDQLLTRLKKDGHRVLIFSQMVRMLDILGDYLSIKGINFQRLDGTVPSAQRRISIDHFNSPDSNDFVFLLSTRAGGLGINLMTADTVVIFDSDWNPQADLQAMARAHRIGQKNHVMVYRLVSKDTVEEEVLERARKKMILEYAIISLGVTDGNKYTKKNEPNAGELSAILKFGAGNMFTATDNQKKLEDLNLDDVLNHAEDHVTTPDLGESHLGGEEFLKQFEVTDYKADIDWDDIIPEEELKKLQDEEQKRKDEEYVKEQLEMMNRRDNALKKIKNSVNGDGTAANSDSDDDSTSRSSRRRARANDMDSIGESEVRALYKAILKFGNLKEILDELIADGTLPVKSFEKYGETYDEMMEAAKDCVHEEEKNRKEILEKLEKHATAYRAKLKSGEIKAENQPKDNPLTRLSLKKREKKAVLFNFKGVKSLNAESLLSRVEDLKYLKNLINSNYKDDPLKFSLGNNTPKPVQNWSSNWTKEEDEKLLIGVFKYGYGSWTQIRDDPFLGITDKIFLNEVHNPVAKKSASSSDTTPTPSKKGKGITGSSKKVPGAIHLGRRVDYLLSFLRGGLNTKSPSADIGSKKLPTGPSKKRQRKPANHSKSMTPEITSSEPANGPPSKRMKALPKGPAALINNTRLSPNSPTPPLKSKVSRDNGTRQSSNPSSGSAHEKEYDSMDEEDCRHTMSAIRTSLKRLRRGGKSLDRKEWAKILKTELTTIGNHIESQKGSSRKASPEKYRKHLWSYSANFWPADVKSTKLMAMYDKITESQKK
Chain of Protein translocase subunit SecA (Escherichia coli (strain K12)) (P10408 whole entry): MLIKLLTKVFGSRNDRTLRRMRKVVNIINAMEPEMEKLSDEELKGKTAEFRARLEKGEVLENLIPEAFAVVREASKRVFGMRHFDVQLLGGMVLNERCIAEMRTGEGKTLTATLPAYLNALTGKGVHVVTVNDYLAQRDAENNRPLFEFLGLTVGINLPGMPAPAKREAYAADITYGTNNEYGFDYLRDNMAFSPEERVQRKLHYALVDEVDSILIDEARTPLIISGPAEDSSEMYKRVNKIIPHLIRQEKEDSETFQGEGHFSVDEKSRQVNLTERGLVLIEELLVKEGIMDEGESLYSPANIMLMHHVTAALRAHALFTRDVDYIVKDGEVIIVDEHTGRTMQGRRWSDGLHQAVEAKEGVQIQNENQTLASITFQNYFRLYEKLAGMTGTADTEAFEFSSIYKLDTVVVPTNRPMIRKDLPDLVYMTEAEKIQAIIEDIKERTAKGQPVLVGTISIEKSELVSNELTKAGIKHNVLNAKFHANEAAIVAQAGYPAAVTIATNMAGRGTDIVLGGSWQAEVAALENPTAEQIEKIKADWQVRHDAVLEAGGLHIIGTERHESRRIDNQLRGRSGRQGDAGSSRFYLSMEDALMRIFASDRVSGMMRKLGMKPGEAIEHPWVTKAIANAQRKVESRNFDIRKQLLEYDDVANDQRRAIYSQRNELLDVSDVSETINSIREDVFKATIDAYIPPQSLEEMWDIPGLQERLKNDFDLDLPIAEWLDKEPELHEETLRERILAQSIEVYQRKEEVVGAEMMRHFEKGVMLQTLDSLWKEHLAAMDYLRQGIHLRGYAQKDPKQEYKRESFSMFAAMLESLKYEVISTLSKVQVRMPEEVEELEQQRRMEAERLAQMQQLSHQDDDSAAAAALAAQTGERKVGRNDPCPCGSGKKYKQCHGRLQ

For the compound `CC1CN(C)c2ccccc2CN1C(=O)c1ccncc1` (stereo not given), the Percent Effect was -2.73% in test [1]; 13.7% in test [2]; 4.78% in test [3]; 21.6% in test [4]; 3.53% in test [5]; 32.3% in [6]. Besides, the Percent Effect is 8.87% in [7]; 1.93% in test [8]; 2.15% in test [9]; 5% in test [10]; -3% in test [11].
Take `CC(=O)N(C)c1nc(CN2CCOC(Cn3cc(C)cn3)C2)cs1` (stereo not given): the Percent Effect is -1.65% in test [1]; 28.6% in test [2]; -5.25% in test [3]; -17.3% in test [4]; 3.82% in test [5]; -6.95% in [6]. The Percent Effect was 17.4% in test [7]; 16.8% in test [8]; 8.57% in test [9]; 30.6% in test [10]; -22.3% in test [11].
Turning to `O=S1(=O)C[C@@H]2[C@H](C1)N(Cc1ncc[nH]1)CCN2CC1CC1`, the Percent Effect in test [1] was -2.38%; in test [2] it was 0%; in test [3], -1.5%; in test [4], -1.31%; in [5], -3.28%; in test [6] it was 1.43%. The Percent Effect in test [7] was 3.45%; in [8], 1.15%; in [9], 5.82%; in test [10], 14.6%; in test [11], -2.92%.
For `COc1ccc(OCC(=O)NS(=O)(=O)c2cc(F)ccc2F)cc1`, the Percent Effect is -8% in test [1]; 0% in test [2]; 5.69% in [3]; -4.95% in test [4]; -3.28% in test [5]; -3.33% in test [6]. Besides, the Percent Effect in test [7] was 5.34%; in test [8] it was 22.6%; in [9], -3.7%; in [10], -4.88%; in test [11], -2.11%.
Regarding `COc1cccc(CNc2nc(O)cc(C3CC(=O)N(C)C3)n2)c1` (stereo not given), the Percent Effect in test [1] was 1.85%; in [2] it was 12.2%; in [3], 4.37%; in test [4], 1.72%; in test [5], -4.35%; in [6], 2.09%. Besides, the Percent Effect in [7] was 16.7%; in test [8] it was 14.9%; in test [9], 5.38%; in test [10], -1.3%; in test [11] it was -11.6%.
In the case of `COC(=O)CCNC(=O)C1CC(=O)N(C2CCCC2)C1` (stereo not given), the Percent Effect in test [1] was -4.42%; in [2], -2.7%; in test [3], -0.395%; in test [4], -6.64%; in test [5], -0.781%; in test [6] it was -2.08%. In addition, the Percent Effect in [7] was 5.83%; in test [8], -6.8%; in test [9] it was 1.98%; in [10] it was 6.1%; in [11], -2.5%.
In the case of `COc1ccccc1OCC(=O)Nc1ncccc1OC(F)F`, the Percent Effect in [1] is -3.34%; in test [2] it was 1.39%; in [3], -0.812%; in [4] it was -4.65%; in test [5], -7.48%; in test [6], 4.86%. The Percent Effect was 13.2% in test [7]; -3.02% in test [8]; 1.05% in test [9]; -5.13% in [10]; -3.95% in test [11].
Consider `O=C(CCCOc1ccc(F)cc1)N1CCCC(n2cccn2)C1` (stereo not given), for which the Percent Effect in test [1] was -2.63%; in test [2], 13%; in [3], 4.56%; in test [4], 2.38%; in [5], -3.82%; in test [6] it was 2.74%. For the same compound, the Percent Effect in test [7] was 6.71%; in test [8], 15.8%; in test [9], 2.86%; in test [10], 11.8%; in test [11], -14.5%.
On to `CNC(=O)c1cc2c(nc1N(C)C)CCN(S(=O)(=O)CC(C)C)CC2`, for which the Percent Effect was -2.25% in [1]; 5.2% in [2]; 7.84% in test [3]; 6.98% in [4]; -2.27% in [5]; -5.81% in test [6]. The Percent Effect in [7] was 3.83%; in test [8], -12.4%; in test [9], -9.52%; in test [10], 1.28%; in test [11], -2.31%.
With `O=C(c1ccc[nH]1)N1CCCC2(CCN(c3ccsc3)C2=O)C1` (stereo not given), the Percent Effect in test [1] was -0.928%; in test [2] it was -2.6%; in [3], 11.3%; in [4], 3.88%; in [5] it was -3.06%; in test [6] it was -5.81%. The Percent Effect is 1.57% in test [7]; 4.99% in [8]; -3.17% in test [9]; -3.85% in [10]; -1.57% in [11].

The values are drawn from ChEMBL document CHEMBL3988442, “University of Dundee, Small-Polar-MMV Screening Library” (2021).
